From PubChem BioAssay (NCATS)
Results filed as inconclusive are left out. Activity calls are given as the source filed them. Calls follow the shape of the dose curve; as a rule, active = well fitted cell-killing curve with a large enough effect; inconclusive = small, poorly fitted or top-dose-only effect, or effect the other way; inactive = flat fitted curve, though single readings scatter.

Legend:
Test in all cases: Primary qHTS to identify gynecologic anti-cancer compounds using libraries of approved drugs and bioactive compounds (AID 1345084); also: nearly all actives have a fitted effect of over 55% in size
C33A = conditions: Gynecologic cancer cell panel viability, ATPlite luminescence, 48 h; series mostly up to 57.5 µM
How it was run: (§1)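 Cytotoxicity screen measuring ATP content by luciferase luminescence. Each compound is applied at five concentrations for 48 h at 37 C with 5% CO2.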

CAOV3 = conditions: Gynecologic cancer cell panel viability, ATPlite luminescence, 48 h; series mostly up to 57.5 µM
How it was run: as §1

CASKI = conditions: Gynecologic cancer cell panel viability, ATPlite luminescence, 48 h; series mostly up to 57.5 µM
How it was run: as §1

Es-2 = conditions: Gynecologic cancer cell panel viability, ATPlite luminescence, 48 h; series mostly up to 57.5 µM
How it was run: as §1

HeLa = conditions: Gynecologic cancer cell panel viability, ATPlite luminescence, 48 h; series mostly up to 57.5 µM
How it was run: as §1

Hek293T = conditions: Gynecologic cancer cell panel viability, ATPlite luminescence, 48 h, control line for the selectivity index; series mostly up to 57.5 µM
How it was run: as §1

JEG-3 = conditions: Gynecologic cancer cell panel viability, ATPlite luminescence, 48 h; series mostly up to 57.5 µM
How it was run: as §1

OV90 = conditions: Gynecologic cancer cell panel viability, ATPlite luminescence, 48 h; series mostly up to 57.5 µM
How it was run: as §1

PA-1 = conditions: Gynecologic cancer cell panel viability, ATPlite luminescence, 48 h; series mostly up to 57.5 µM
How it was run: as §1

Tov-21-G = conditions: Gynecologic cancer cell panel viability, ATPlite luminescence, 48 h; series mostly up to 57.5 µM
How it was run: as §1

Tov112D = conditions: Gynecologic cancer cell panel viability, ATPlite luminescence, 48 h; series mostly up to 57.5 µM
How it was run: as §1

SKOV3 = conditions: Gynecologic cancer cell panel viability, ATPlite luminescence, 48 h; series mostly up to 57.5 µM
How it was run: as §1
% is scaled to controls: 0 for no effect and ±100 for the full control effect.

CC(=O)O[C@H]1C[C@@](O)(C(C)C)C2[C@@H](OC(=O)c3ccc(O)cc3)C[C@@]3(C)O[C@H]3C[C@]21C (stereo not given in full)
inactive: Potency (C33A) | Potency (CAOV3) | Potency (CASKI) | Potency (Es-2) | Potency (HeLa) | Potency (Hek293T) | Potency (JEG-3) | Potency (OV90) | Potency (PA-1) | Potency (Tov-21-G) | Potency (Tov112D)

OC[C@H]1O[C@@H](O[C@H]2[C@H](OCc3ccccc3)O[C@H](CO[C@@H]3OC[C@@H](O)[C@H](O)[C@H]3O)[C@@H](O)[C@@H]2O)[C@H](O)[C@@H](O)[C@@H]1O
inactive: Potency (C33A) | Potency (CAOV3) | Potency (CASKI) | Potency (Es-2) | Potency (HeLa) | Potency (Hek293T) | Potency (JEG-3) | Potency (OV90) | Potency (PA-1) | Potency (Tov-21-G) | Potency (Tov112D)

C[C@@H]1O[C@@H](O[C@@H]2[C@@H](O)[C@H](O[C@H]3[C@H](O[C@H]4CC[C@@]5(C)C(CC[C@]6(C)C5CC=C5[C@@H]7CC(C)(C)CC[C@]7(C(=O)O[C@@H]7O[C@H](CO)[C@@H](O)[C@H](O)[C@H]7O[C@@H]7O[C@@H](C)[C@H](O[C@@H]8O[C@@H](C)[C@H](O)[C@@H](O)[C@H]8O)[C@@H](O)[C@H]7O)CC[C@]56C)[C@@]4(C)CO)O[C@H](C(=O)O)[C@@H](O)[C@@H]3O)O[C@H](CO)[C@H]2O)[C@H](O)[C@H](O)[C@H]1O (stereo not given in full)
inactive: activity change, negative = cytotoxicity (C33A) 0.245% [at 6.55 µM] | activity change, negative = cytotoxicity (CAOV3) 5.38% [at 6.55 µM] | activity change, negative = cytotoxicity (CASKI) 3.98% [at 6.55 µM] | activity change, negative = cytotoxicity (Es-2) -0.113% [at 6.55 µM] | activity change, negative = cytotoxicity (HeLa) 1.1% [at 6.55 µM] | activity change, negative = cytotoxicity (Hek293T) 2.2% [at 6.55 µM] | activity change, negative = cytotoxicity (JEG-3) 8.58% [at 6.55 µM] | activity change, negative = cytotoxicity (OV90) 6.41% [at 6.55 µM] | activity change, negative = cytotoxicity (PA-1) 2.55% [at 6.55 µM] | activity change, negative = cytotoxicity (Tov-21-G) -1.58% [at 6.55 µM] | activity change, negative = cytotoxicity (Tov112D) 10.3% [at 6.55 µM]

O=C(Cc1ccc(-c2ccccc2)cc1)NC1CCC1
inactive: Potency (C33A) | Potency (CAOV3) | Potency (CASKI) | Potency (Es-2) | Potency (HeLa) | Potency (Hek293T) | Potency (JEG-3) | Potency (OV90) | Potency (PA-1) | Potency (Tov-21-G) | Potency (Tov112D)

N[C@@]1(C(=O)O)CC[C@H]2[C@H](C(=O)O)[C@H]21
inactive: Potency (C33A) | Potency (CAOV3) | Potency (CASKI) | Potency (Es-2) | Potency (HeLa) | Potency (Hek293T) | Potency (JEG-3) | Potency (OV90) | Potency (PA-1) | Potency (Tov-21-G) | Potency (Tov112D)

O=C(Nc1c(-c2cccs2)nc2ccccn12)c1ccc(Cl)cc1
inactive: Potency (C33A) | Potency (CAOV3) | Potency (CASKI) | Potency (Es-2) | Potency (HeLa) | Potency (Hek293T) | Potency (JEG-3) | Potency (OV90) | Potency (PA-1) | Potency (Tov112D)

CC(CCC1(O)OC2CC3C4CCC5CC(O[C@@H]6O[C@H](CO)[C@@H](O)[C@H](O)[C@H]6O[C@@H]6O[C@@H](C)[C@H](O)[C@@H](O)[C@H]6O)C(O)CC5(C)C4CCC3(C)C2C1C)CO[C@@H]1O[C@H](CO)[C@@H](O)[C@H](O)[C@H]1O (stereo not given in full)
inactive: activity change, negative = cytotoxicity (C33A) 3.88% [at 11.6 µM] | activity change, negative = cytotoxicity (CAOV3) -13.8% [at 11.6 µM] | activity change, negative = cytotoxicity (CASKI) -0.222% [at 11.6 µM] | activity change, negative = cytotoxicity (Es-2) -3.1% [at 11.6 µM] | activity change, negative = cytotoxicity (HeLa) 3.09% [at 11.6 µM] | activity change, negative = cytotoxicity (Hek293T) 17.8% [at 11.6 µM] | activity change, negative = cytotoxicity (JEG-3) -0.873% [at 11.6 µM] | activity change, negative = cytotoxicity (OV90) 22.7% [at 11.6 µM] | activity change, negative = cytotoxicity (SKOV3) 3.64% [at 11.6 µM] | activity change, negative = cytotoxicity (Tov-21-G) 6.58% [at 11.6 µM] | activity change, negative = cytotoxicity (Tov112D) 18.3% [at 11.6 µM]

CC(C)(O)c1ccc2c(c1)C(O)C[C@H]1[C@](C)(C(=O)O)CCC[C@]21C (stereo not given in full)
inactive: Potency (C33A) | Potency (CAOV3) | Potency (CASKI) | Potency (Es-2) | Potency (HeLa) | Potency (Hek293T) | Potency (JEG-3) | Potency (OV90) | Potency (PA-1) | Potency (Tov-21-G) | Potency (Tov112D)

CC(C)c1nnc(-c2ccc(-c3ccccc3)nc2)n1-c1cccc2nonc12
inactive: Potency (C33A) | Potency (CAOV3) | Potency (CASKI) | Potency (Es-2) | Potency (HeLa) | Potency (Hek293T) | Potency (JEG-3) | Potency (OV90) | Potency (PA-1) | Potency (Tov112D)

CC(C)c1cc(C(=O)N2CC[C@@H](NC(=O)C3CC3)C2)n[nH]1
inactive: Potency (C33A) | Potency (CAOV3) | Potency (CASKI) | Potency (Es-2) | Potency (HeLa) | Potency (Hek293T) | Potency (JEG-3) | Potency (OV90) | Potency (PA-1) | Potency (Tov-21-G) | Potency (Tov112D)

Clc1cc2c(NC3CCCC3)nnc(-c3ccncc3)c2cc1Cl
inactive: Potency (C33A) | Potency (CAOV3) | Potency (CASKI) | Potency (Es-2) | Potency (HeLa) | Potency (Hek293T) | Potency (JEG-3) | Potency (OV90) | Potency (PA-1) | Potency (Tov-21-G) | Potency (Tov112D)

CC(C)(C)OC(=O)N1CCC(OCc2nc(-c3ccncc3)no2)CC1
inactive: Potency (C33A) | Potency (CAOV3) | Potency (CASKI) | Potency (Es-2) | Potency (HeLa) | Potency (Hek293T) | Potency (JEG-3) | Potency (OV90) | Potency (PA-1) | Potency (Tov112D)

C/C=C/C=C/C(O)=C1\C(=O)[C@]2(C)C3C(C(=O)CC/C=C/C)=C(O)C4(C)C1[C@]1(C)O[C@@]4(O)[C@@]3(C)O[C@@]12O
inactive: Potency (C33A) | Potency (CAOV3) | Potency (CASKI) | Potency (Es-2) | Potency (HeLa) | Potency (Hek293T) | Potency (JEG-3) | Potency (PA-1) | Potency (SKOV3) | Potency (Tov-21-G) | Potency (Tov112D)
